High-throughput results: PubChem BioAssay, several laboratories
PostGolgi yeast = growth inhibition of a yeast mutant, post-Golgi transport screen. AID 739. post-Golgi transport phenotypic cell assay. 0.9% of 98,000 active. inhibition, % at 10 µM;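 further: yeast cells grown in 1536-well plates; yeast grown about 18 h at 30C before absorbance read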
PostGolgi ctrl = yeast control strain growth, post-Golgi counter-screen | efflux-deficient yeast background strain, growth absorbance A615, 16 h | 5% of 98,000 active | inhibition, % at 10 µM
CYP2C9 act = increases human cytochrome P450 2C9 activity; P11712; recombinant CYP2C9, luciferin-H conversion, luminescence; active compounds read high; factor 1 = untreated enzyme, 0 = blocked; activation factor at 5 µM; 1.4% of 96,000 active; AID 1024;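 active means activation factor of 2 or more for CYP2C9 at a 5 µM dose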;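 further: 0 = sulfaphenazole-blocked wells and 1 = vehicle-only wells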
CYP2C9 inhib = blocks human cytochrome P450 2C9. CYP2C9 Supersomes, luciferin-H conversion, luminescence. inhibition, % at 5 µM. 20% of 96,000 active. AID 777;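 active means blocking of liver enzyme CYP2C9 beyond about 50% at 5 µM, limit read from the data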
CYP2C19 inhib = inhibitors of human CYP2C19. CYP2C19 Supersomes, luciferin-H EGE luminescence, 30 min. AID 778. 21% of 96,000 active. P33261. inhibition, % at 5 µM;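 active means CYP2C19 inhibition above a set limit at 5 µM in the primary screen, cut at about 50% in these data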;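 further: plate controls were negative control wells for no effect and 2.5 mM tranylcypromine positive control for full effect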
Target sequence (P33261 whole entry, looked up): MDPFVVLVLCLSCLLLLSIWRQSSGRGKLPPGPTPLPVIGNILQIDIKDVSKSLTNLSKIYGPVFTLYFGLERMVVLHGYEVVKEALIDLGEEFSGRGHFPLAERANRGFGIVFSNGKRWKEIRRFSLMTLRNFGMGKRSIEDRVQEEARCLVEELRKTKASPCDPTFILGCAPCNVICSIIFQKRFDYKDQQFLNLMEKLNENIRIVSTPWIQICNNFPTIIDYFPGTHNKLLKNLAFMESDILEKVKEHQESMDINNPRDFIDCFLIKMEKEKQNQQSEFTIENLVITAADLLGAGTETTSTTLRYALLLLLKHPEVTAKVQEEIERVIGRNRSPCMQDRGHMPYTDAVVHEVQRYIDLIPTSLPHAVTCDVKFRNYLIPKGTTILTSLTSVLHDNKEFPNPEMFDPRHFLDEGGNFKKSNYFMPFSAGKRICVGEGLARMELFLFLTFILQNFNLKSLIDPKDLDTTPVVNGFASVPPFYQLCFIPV
CYP2C19 activ = cytochrome P450 2C19 (human) activation. P33261. recombinant CYP2C19, luciferin-H EGE luminescence; active compounds read high; 0 = fully inhibited enzyme, 1 = untreated enzyme. AID 1025. 96,000 tested, under 10 active. activation factor at 5 µM;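 active means activation factor of at least 2 at 5 µM in the primary screen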;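 further: 0 = wells with 2.5 mM tranylcypromine and 1 = vehicle-only wells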
* marks the source's active call; other numbers are inactive results; · = not tested or not shown. Hits are enriched below; roughly 32% of the tested compounds scored in any of these assays. Unless noted, no stated cut-off is given here; in the data, active means inhibition above about 30%; inactive means the rest.

SMILES	PostGolgi yeast	PostGolgi ctrl	CYP2C9 act	CYP2C9 inhib	CYP2C19 inhib	CYP2C19 activ
CCOc1ccccc1N1CC(C(=O)N2CCc3ccccc32)CC1=O (configuration not stated)	-1	10	0.9	15	5	0.9
Cc1ccc2oc(Nc3nc(C)cc(C)n3)nc2c1	-4	-4	1	-5	3	1
COc1ccc(OCc2nnc3n2N=C(c2ccc(C)cc2)CS3)cc1	4	14	0.7	32	30	0.7
CN(Cc1ccccc1)Cc1nc2c([nH]1)c(=O)[nH]c(=O)n2C	6	12	1.2	-25	-14	1.1
CCCc1cc(Nc2ccccc2OCC)n2ncnc2n1	0	4	1	3	40	0.6
CS(=O)(=O)N(Cc1ccccc1)c1ccc(C(=O)NCc2cccnc2)cc1	6	-1	0.1	91*	91*	0.1
COc1cc(OC)cc(C(=O)N2c3ccc(F)cc3CCC2C)c1 (configuration not stated)	17	32*	0.8	20	54*	0.5
Cc1csc(NC(=O)Cn2cnnn2)n1	18	22	1.1	-13	-8	1.1
CCOc1ccc(OCC)c(NC(=O)CN2CCN(c3ccc(C)cc3C)CC2)c1	-4	21	·	·	·	·
Cc1ccc(C(=O)CSc2nnc(-c3ccco3)n2Cc2ccccc2)cc1	7	26	0.4	62*	58*	0.4
N#Cc1ncc(C(F)(F)F)cc1Sc1ccc(N)cc1	-3	-3	0.2	81*	96*	0
CC(C(=O)N(C1CC1)C1(C(=O)Nc2ccccc2)CCCC1)N1C(=O)c2ccccc2C1=O (configuration not stated)	2	45*	0.8	22	37	0.6
CCc1nc2ccccc2c(NC(=O)CN2CCC(C)CC2)c1C	-3	3	1	0	6	0.9
COc1cccc(N2CCN(c3ncnc4c3[nH]c3ccccc34)CC2C)c1 (configuration not stated)	7	44*	·	·	·	·
COC(=O)c1cc(C(=O)OC)n(Cc2ccc(Br)cc2)n1	9	-2	0.4	58*	91*	0.1
CCCC(C)c1nnc(NC(=O)C2CCCO2)s1 (configuration not stated)	-6	-3	1.1	-11	2	1
CCc1ccc2[nH]c(=O)c(CN(Cc3ccc4c(c3)OCO4)C(=O)c3ccco3)cc2c1	3	6	0.9	15	5	0.9
c1ccc2[nH]c(CSc3nc4ccccc4s3)nc2c1	-6	12	0.5	53*	98*	0
CCC(=O)Nc1cccc(NC(=O)CSc2nnc(-c3ccc(NS(C)(=O)=O)cc3)n2CC)c1	-1	15	0.5	54*	36	0.6
COc1ccc(NC(=O)c2ccc(-n3nc(C)c[n+]3[O-])cc2)cc1	0	7	0.7	29	7	0.9
COc1ccccc1CC1(C)NC(=O)N(CC(=O)N2CCc3ccccc3C2)C1=O (configuration not stated)	-5	19	0.3	70*	12	0.9
CCc1ccc(CN(C)CCc2ccccn2)cc1	-18	-2	0.8	21	89*	0.1
Cc1ccc2cccc(Oc3cnccn3)c2n1	-21	15	1.1	-5	-2	1
CCOC(=O)c1sc(NC(=O)CSc2nnnn2-c2ccccc2)nc1C	2	12	0.7	30	13	0.9
O=C(O)c1cnc(-c2ccccc2)nc1Sc1cccc(Cl)c1	7	18	0.6	40	6	0.9
SMILES	PostGolgi yeast	PostGolgi ctrl	CYP2C9 act	CYP2C9 inhib	CYP2C19 inhib	CYP2C19 activ
COc1cccc(CNC(=O)CCS(=O)(=O)c2cccc3nonc23)c1	-5	-1	1.2	-19	42	0.6
c1ccc2c(c1)oc1c(NCCN3CCOCC3)ncnc12	-5	8	0.8	16	0	1
Cc1nn(CCCC(=O)N2CCc3ccccc3C2)c(=O)c2cc3sccc3n12	11	16	0.5	51*	54*	0.5
CNC(=O)C(Sc1nc(C)nc2c1oc1ccccc12)C(C)=O (configuration not stated)	3	9	0.4	61*	55*	0.5
COCCCN=C(c1ccco1)n1c(=S)nc(-c2ccco2)n(CCCOC)c1=S	1	21	0.4	61*	36	0.6
COCc1nnc(NS(=O)(=O)c2ccc([N+](=O)[O-])cc2)s1	11	-4	0.2	82*	-20	1.2
Cn1c(Sc2ccccc2Cl)c(C=O)c2ccccc21	5	13	0.6	36	40	0.6
Oc1ccccc1Nc1ncnc2c1oc1ccccc12	3	26	0.9	12	11	0.9
CCOC(=O)N1CCN(C/C(C)=C/c2ccccc2)CC1	-44	-2	0.4	65*	61*	0.4
Cc1ccc(NC(=O)CSC2=C(C#N)C(c3ccco3)C3=C(CC(C)(C)CC3=O)N2)cc1 (configuration not stated)	3	13	0	96*	93*	0.1
Cc1cc(C(=O)COC(=O)CN(C)S(=O)(=O)c2ccc(Cl)cc2)c(C)n1Cc1cccs1	0	-1	1.1	-7	74*	0.3
Cc1cc(C)cc(C(=O)N2CC(=O)Nc3ccccc32)c1	-3	-5	0.6	36	53*	0.5
COC(=O)[C@H](CC(C)C)NC(=O)NC1CCCCC1C (some centres not stated)	-1	-1	0.8	23	25	0.7
Cc1ccc(C)c(S(=O)(=O)NCc2ccncc2)c1	1	-1	0.7	30	83*	0.2
Cc1cc(C)n(CC(=O)N2c3ccccc3Sc3ccccc32)n1	-7	-2	0.6	38	67*	0.3
COc1cc(C(=O)NCCC2=CCCCC2)cc(OC)c1OC	-3	3	0.7	32	75*	0.2
Cc1ccc(-c2cc(C(F)F)n3ncc(C(=O)NCc4ccco4)c3n2)cc1	-6	30	0.6	44	24	0.8
CCOC(=O)c1cnc(SC2CC(=O)N(c3cccc(OC)c3)C2=O)nc1N (configuration not stated)	1	3	0.3	73*	36	0.6
CCOC(=O)c1cnn(-c2ccc(Cl)cc2)c1C1CCN(C(=O)OC(C)(C)C)CC1	-2	24	0.2	85*	89*	0.1
O=c1[nH]c2ccccc2n1CCCOc1ccccc1	-3	21	1	5	82*	0.2
Cn1c(SCC(=O)c2ccc(-c3ccccc3)cc2)nnc1-c1ccco1	-6	14	0.4	56*	68*	0.3
CC(=O)Nc1nnc(SCC(=O)NC(C)(C)C)s1	-4	32*	1	-5	-1	1
COc1ccccc1Oc1nc2c(c(=O)n(Cc3ccccc3F)c(=O)n2C)n1C	-1	26	1.1	-10	60*	0.4
CCOC(=O)c1[nH]c(C)c(C(=O)NC2CCCC2)c1C	1	17	0.6	35	54*	0.5
CN(C)CCCNC(=O)c1ccc(-c2ccccc2)cc1	1	-1	0.7	29	2	1
Cc1cc(Nc2cccc(F)c2)n2c(n1)nc1ccccc12	-2	1	0.9	12	4	1
